G9a block – blocks human histone lysine methyltransferase G9a; G9a H3K9 monomethylation, AlphaScreen, 2 h; 350,000 compounds, 8.8% hits; Potency, µM (doses to about 102 µM), for inactives: at the top dose activity, negative = inhibition, usual class: inhibitors; further: potency means the concentration at half of the fitted maximal effect; on the % scale 0 is the no-effect control and ±100 the full control effect; nearly all actives have a fitted effect of over 75% in size
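Using a bead-based AlphaScreen, monomethylated H3K9 product from 2 h room-temperature reactions (G9a 20 nM, peptide 500 nM, SAM 20 uM) was detected with 0.5 ug/mL rabbit anti-H3K9me1 antibody.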
CtBP-E1A blk – CtBP/E1A binding inhibition. AlphaScreen GST-E1A/His-CtBP binding, 1536-well; stronger effect = lower value. activity change, % (concentration not given with the values). 340,000 compounds, 0.49% hits. AID 651724; in the data active means activity change below about -65%; inconclusive means mostly about -30% to -63%; further: on the % scale 0 is the no-effect control and ±100 the full control effect
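Homogeneous bead-based format: GST-tagged E1A captured on glutathione donor beads, His-tagged CtBP on nickel acceptor beads; compounds precede bead addition by 2 h at 37 °C.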
JMJD2A Tudor inh – JMJD2A Tudor domain (human) inhibition. O75164. AID 504339. AlphaScreen JMJD2A-Tudor / H3K4me3 peptide binding. 390,000 compounds, 4.4% hits. Potency, µM (titrated, usually from 114 µM), for inactives: top-dose activity change, negative = inhibition, most hits filed as inhibitors; further: potency means the concentration at half of the fitted maximal effect; on the % scale 0 is the no-effect control and ±100 the full control effect; nearly all actives have a fitted effect of over 50% in size
Target sequence (O75164 whole entry, looked up, the tested form may be a part): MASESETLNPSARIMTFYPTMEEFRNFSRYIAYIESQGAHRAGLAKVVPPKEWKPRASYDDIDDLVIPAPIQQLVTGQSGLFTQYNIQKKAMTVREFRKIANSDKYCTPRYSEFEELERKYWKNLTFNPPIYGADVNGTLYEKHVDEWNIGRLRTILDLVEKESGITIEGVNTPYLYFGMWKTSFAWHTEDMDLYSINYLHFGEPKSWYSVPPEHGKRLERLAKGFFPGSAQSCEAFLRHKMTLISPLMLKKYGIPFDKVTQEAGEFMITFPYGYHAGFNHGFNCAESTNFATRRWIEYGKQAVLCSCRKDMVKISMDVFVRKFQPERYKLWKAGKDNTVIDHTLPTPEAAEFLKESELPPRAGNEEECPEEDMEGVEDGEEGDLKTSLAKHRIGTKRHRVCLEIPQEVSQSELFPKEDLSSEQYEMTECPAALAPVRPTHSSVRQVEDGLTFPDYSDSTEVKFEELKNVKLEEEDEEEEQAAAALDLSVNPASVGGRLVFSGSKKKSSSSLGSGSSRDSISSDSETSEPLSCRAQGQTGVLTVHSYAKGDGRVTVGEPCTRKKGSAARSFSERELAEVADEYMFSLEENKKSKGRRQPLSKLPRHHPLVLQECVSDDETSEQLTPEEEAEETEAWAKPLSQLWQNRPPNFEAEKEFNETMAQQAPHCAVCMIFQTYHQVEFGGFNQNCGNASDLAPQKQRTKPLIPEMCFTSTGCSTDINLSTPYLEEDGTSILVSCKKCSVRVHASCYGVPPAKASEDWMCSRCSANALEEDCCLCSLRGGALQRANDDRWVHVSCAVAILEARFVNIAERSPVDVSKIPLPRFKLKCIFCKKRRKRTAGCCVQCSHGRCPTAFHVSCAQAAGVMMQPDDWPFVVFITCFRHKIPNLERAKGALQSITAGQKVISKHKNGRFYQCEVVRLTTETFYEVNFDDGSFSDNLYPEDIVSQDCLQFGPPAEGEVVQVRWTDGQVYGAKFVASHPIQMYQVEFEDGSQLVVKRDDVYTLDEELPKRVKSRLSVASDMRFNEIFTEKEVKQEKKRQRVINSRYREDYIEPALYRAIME
BAZ2B block – inhibitors of human BAZ2B bromodomain; Q9UIF8; AlphaScreen BAZ2B-H3K14Ac peptide displacement; Potency, µM (titrated, usually from 114 µM), inactives show top-dose activity change, negative = inhibition, actives largely listed as inhibitors; 360,000 compounds, 4.4% hits; further: potency means the concentration at half of the fitted maximal effect; on the % scale 0 is the no-effect control and ±100 the full control effect; nearly all actives have a fitted effect of over 60% in size
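Protein-peptide AlphaScreen: BAZ2B 50 nM, b-H3K14Ac 50 nM, 1x PBS pH 7.4 + 0.01% Tween-20. Preincubation 30 min RT; cpd 30 min RT (top 110 uM); beads 20 min RT, light-protected.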
HP1b binding inh – blocks HP1-beta chromodomain binding to methylated histone tails | AlphaScreen HP1-beta / biotin-H3K9me3 peptide binding | P83916 | 390,000 compounds, 0.56% hits | Potency, µM (series often up to 114 µM), for the others: top-dose activity change, negative = inhibition, hits mostly inhibitors; further: potency means the concentration at half of the fitted maximal effect; nearly all actives have a fitted effect of over 70% in size
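AlphaScreen: HP1-beta (50 nM) preformed 30 min with biotin-H3(1-18)K9me3 peptide (50 nM) in PBS pH 7.4, 0.01% Tween-20. Compound added for 30 min at RT, then streptavidin donor/nickel chelate acceptor beads (10 ug/mL) for 30 min.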
Six1-Eya2 blk – Six1/Eya2 interaction inhibition | 360,000 compounds, 0.56% hits | AlphaScreen GST-Six1/His-Eya2 binding, biochemical; stronger effect = lower value | activity change, % (no concentration beside the values); in the data active means activity change below about -65%; inconclusive means mostly about -30% to -63%; further: on the % scale 0 is the no-effect control and ±100 the full control effect
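Compounds are tested against tagged Six1 and Eya2 proteins bridged by glutathione donor and nickel acceptor beads; after a one-hour incubation at 37 °C without light, AlphaScreen emission is recorded.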
* hit, by the source's call; [ ] = remark or other dose. In the library only some 10% were active in any assay of this set; here they are far more common. Unless noted, the call rests on the fitted dose curve; in most records, active means well fitted inhibition curve with a large enough effect; inconclusive means small, poorly fitted or top-dose-only effect; inactive means no such curve, though single readings can be large or run the other way.

For COc1ccc2nc(N=Nc3ccc(N(C)C)cc3)sc2c1 the results were G9a block 22.4µM*, CtBP-E1A blk -25.1, JMJD2A Tudor inh inconclusive, BAZ2B block inconclusive, HP1b binding inh -35.3% and Six1-Eya2 blk inconclusive.
`O=C(c1cccc(Cl)c1)n1nc(-c2ccco2)nc1NCc1cccs1` gave G9a block -2.1%[59 µM], JMJD2A Tudor inh 19.1%, BAZ2B block -11.7% and HP1b binding inh 10.7%.
CC(=O)NC1[C@H]([C@H](O)[C@H](O)CO)OC(C(=O)O)=C[C@H]1N=C(N)N (stereo partly drawn) was read as G9a block 36.0%[59 µM].
For CCC(=O)Nc1nc(C)c(-c2csc(Nc3cccc(C(=O)O)c3)n2)s1 the results were G9a block 44.7µM*, CtBP-E1A blk -2.2, JMJD2A Tudor inh -21.2%, BAZ2B block inconclusive, HP1b binding inh -18.5% and Six1-Eya2 blk -28.0.
CCN(CC)CCN(C(=O)c1ccc2c(c1)CCCC2)c1nc2c(C)cccc2s1 was read as G9a block 35.5µM*, CtBP-E1A blk -3.0, JMJD2A Tudor inh inconclusive, BAZ2B block inconclusive, HP1b binding inh 28.4% and Six1-Eya2 blk -15.9.
`Cc1cccc(C)c1OCC(=O)Nc1cc(Cl)ccc1-n1cncn1` gave G9a block 4.2%[59 µM], CtBP-E1A blk -7.4, JMJD2A Tudor inh -10.8%, BAZ2B block -5.9%, HP1b binding inh 22.0% and Six1-Eya2 blk 2.3.
For Cc1ccc(CNC(=O)C2CCN(S(=O)(=O)c3cccs3)CC2)o1 the results were G9a block 8.91µM*, CtBP-E1A blk 0.4, JMJD2A Tudor inh -26.1%, BAZ2B block 1.7%, HP1b binding inh -24.1% and Six1-Eya2 blk 1.2.
Cc1ccc(CN(C(=O)COc2ccc(C(C)C)cc2)C2CCS(=O)(=O)C2)o1 (stereo not drawn) was read as G9a block inconclusive, JMJD2A Tudor inh inconclusive, BAZ2B block inconclusive and HP1b binding inh -10.5%.
Cc1nc2ccccc2n1-c1ccccc1 was read as G9a block -6.5%, CtBP-E1A blk -0.4, JMJD2A Tudor inh 2.5%, BAZ2B block 12.5%, HP1b binding inh 33.7% and Six1-Eya2 blk 1.2.
For Cc1cc(C)cc(OCC(=O)N2CCN(c3ncccn3)CC2)c1 the results were CtBP-E1A blk 9.2, JMJD2A Tudor inh -17.1%, HP1b binding inh 8.6% and Six1-Eya2 blk 0.6.
Cc1ccc(-c2nc3c(C)cccn3c2Nc2ccccc2C)s1 was read as G9a block 14.1µM*, JMJD2A Tudor inh 44.7µM*, BAZ2B block 15.8µM* and HP1b binding inh inconclusive.
Screening CCOc1cc(C(=S)N2CCOCC2)ccc1OC(=O)c1ccccc1 returned G9a block 22.4µM*, JMJD2A Tudor inh -34.4%, BAZ2B block inconclusive, HP1b binding inh -24.6% and Six1-Eya2 blk -28.7.
For O=C(/C=C/c1ccco1)Nc1nc(-c2ccc(F)c(F)c2)cs1 the results were JMJD2A Tudor inh -5.4%, BAZ2B block -4.4%, HP1b binding inh 16.2% and Six1-Eya2 blk -2.0.
`Cc1cc(=O)c2c(O)c3c(O)cc(O)c4c5c(O)cc(O)c6c(O)c7c(=O)cc(C)c8c1c2c(c34)c(c65)c78` gave G9a block 8.91µM*.
`CC(C)c1ccc(-c2noc(SCC(=O)N3CCN(c4ccccc4F)CC3)n2)cc1` gave G9a block 3.9%[59 µM], JMJD2A Tudor inh 4.5%, BAZ2B block 7.7% and HP1b binding inh 57.7%.
COC(=O)c1ccc(C(=O)OC)c(-n2c(=O)c3ccccc3c3ccccc3c2=O)c1 was read as G9a block 28.2µM*, CtBP-E1A blk 5.7, JMJD2A Tudor inh -26.4%, BAZ2B block inconclusive, HP1b binding inh 39.2% and Six1-Eya2 blk 9.1.
Screening Cc1cccc(C)c1NC(=O)C(C)c1ccc(-c2ccccc2)c(F)c1 (stereo not drawn) returned G9a block 15.5%[59 µM], CtBP-E1A blk 4.1, JMJD2A Tudor inh 11.9%, BAZ2B block 0.7%, HP1b binding inh 34.8% and Six1-Eya2 blk -2.4.
For Nc1nc(SCC(=O)c2cccc([N+](=O)[O-])c2)n[nH]1 the results were G9a block 2.51µM*, JMJD2A Tudor inh -11.6%, BAZ2B block -27.2%, HP1b binding inh 10.5% and Six1-Eya2 blk 14.8.
COc1cccc(/C=N/n2c(-c3ccco3)nc3ccccc3c2=O)c1 was read as G9a block 3.5%[59 µM], CtBP-E1A blk -9.4, JMJD2A Tudor inh -14.9%, BAZ2B block -4.9%, HP1b binding inh 23.1% and Six1-Eya2 blk 12.9.
For Cc1ccc(-n2c(-c3ccco3)nc3c(cnn3-c3ccc(C)cc3)c2=O)cc1 the results were G9a block -31.7%[59 µM], CtBP-E1A blk -6.9, JMJD2A Tudor inh -20.0%, BAZ2B block 2.2%, HP1b binding inh 13.5% and Six1-Eya2 blk 3.7.
Screening COc1cccc(C(=O)N2CCC[C@H]2C(=O)N2CCC[C@H]2C(=O)NCc2ccccn2)c1 returned CtBP-E1A blk 2.0 and Six1-Eya2 blk 4.9.
Screening Brc1ccc(CN2CCN(c3ccccn3)CC2)s1 returned G9a block 14.1µM*, CtBP-E1A blk 5.6, JMJD2A Tudor inh 7.94µM*, BAZ2B block 44.7µM*, HP1b binding inh inconclusive and Six1-Eya2 blk -2.1.
For O=C1Nc2ccccc2C1Cc1ccc(Br)cc1 (stereo not drawn) the results were G9a block -21.6%[59 µM], JMJD2A Tudor inh -11.9%, BAZ2B block -0.2% and HP1b binding inh 24.0%.
For CCCCc1cc(=O)oc2c(C)c(OCC(=O)NCC3CCC(C(=O)O)CC3)ccc12 (stereo not drawn) the results were G9a block 79.4µM*, CtBP-E1A blk 0.0, JMJD2A Tudor inh -13.6%, BAZ2B block -14.8%[57.1 µM], HP1b binding inh 16.5% and Six1-Eya2 blk -23.7.
Screening COc1cc(/C=C/C(=O)O)cc(S(=O)(=O)N2CCc3ccccc3C2)c1OC returned G9a block 89.1µM*, CtBP-E1A blk 2.1, JMJD2A Tudor inh -4.9%, BAZ2B block -35.5%, HP1b binding inh 32.2% and Six1-Eya2 blk -4.1.
For CCCN1CNc2c(c(=O)[nH]c(=S)n2CCc2ccccc2Cl)C1 the results were JMJD2A Tudor inh -12.2% and HP1b binding inh 37.2%.
For CCn1c(CSc2nc3ccccc3s2)n[nH]c1=S the results were G9a block 2.82µM*, CtBP-E1A blk -3.2, JMJD2A Tudor inh 11.2µM*, BAZ2B block -24.2%, HP1b binding inh -6.5% and Six1-Eya2 blk -2.5.
COc1cc(OC)c(OC)cc1CN1CCc2nc(Nc3ccc4c(c3)OCCO4)ncc2C1 was read as G9a block 14.1µM*, JMJD2A Tudor inh 56.2µM*, BAZ2B block 44.7µM* and HP1b binding inh -12.7%.

From PubChem
